Assay outcomes (PubChem)
Rows were chosen to be rich in hits. Some 3.4% of all compounds tested hit in one or more screens of this group.
GPR151 activ: activators of human GPR151, primary screen, cell-based, PathHunter beta-arrestin, luminescence | PathHunter beta-arrestin GPR151 cells | activation, % at 11.2 µM | G-protein coupled receptor 151 (Homo sapiens), Q8TDV0 | hit rate 1% among 650,000; in the data active means activation above about 4.9%;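 further: 0% = median of compound wells and 100% = cells with positive control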
Target sequence (Q8TDV0 whole entry, looked up): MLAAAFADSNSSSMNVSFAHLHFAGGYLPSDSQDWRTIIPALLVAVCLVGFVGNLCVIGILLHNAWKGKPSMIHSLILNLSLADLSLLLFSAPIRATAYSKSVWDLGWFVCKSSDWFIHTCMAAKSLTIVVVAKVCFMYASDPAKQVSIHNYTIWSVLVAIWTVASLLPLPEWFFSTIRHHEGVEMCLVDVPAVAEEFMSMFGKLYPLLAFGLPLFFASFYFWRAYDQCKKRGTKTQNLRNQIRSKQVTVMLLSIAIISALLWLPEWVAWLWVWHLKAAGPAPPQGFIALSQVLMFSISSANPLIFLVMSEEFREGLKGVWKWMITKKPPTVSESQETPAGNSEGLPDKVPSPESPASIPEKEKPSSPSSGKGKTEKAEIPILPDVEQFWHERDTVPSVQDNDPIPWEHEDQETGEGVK
FBW7 act: FBW7 E3 ligase activators, primary screen, biochemical, AlphaScreen, human; F-box/WD repeat-containing protein 7 (Homo sapiens), Q969H0; AlphaScreen FBW7–phospho-cyclin E peptide binding, activator screen; normalized activity (activation), % at 26.1 µM; hit rate 0.13% among 650,000; AID 1259310, 2017; in the data active means normalized activity above about 1.9%;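 further: purified mutant Fbw7 with reduced substrate affinity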
TEAD-YAP inh: TEAD-YAP interaction inhibition, primary screen, TEAD-YAP interaction inhibitor project, luminescence, HEK-TIYL cells | inhibition, % at 9.12 µM | TEAD-Gal4/YAP UAS-luciferase luminescence | hit rate 1.4% among 640,000; in the data active means inhibition above about 32%;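 further: 0% = median of test compound wells and 100% = reference inhibitor wells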
MITF inh: MITF inhibitors, primary screen, biochemical, AlphaScreen, human; hit rate 0.91% among 650,000; Microphthalmia-associated transcription factor (Homo sapiens), O75030; AlphaScreen MITF homodimerization, bead proximity signal; inhibition, % at 2.6 µM; AID 1259374, 2018; in the data active means inhibition above about 50%;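 further: 0% = vehicle wells with protein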
* marks the source's active call; other numbers are inactive results.

How did CCOC(=O)c1cnn(-c2nc3ccccc3[nH]2)c1N do in these assays?
GPR151 activ: -6; FBW7 act: 0; TEAD-YAP inh: 42*; MITF inh: 16

Results for O=C1C=C(NCc2ccccc2)c2ccccc2C1=O ?
GPR151 activ: 0; FBW7 act: 0; TEAD-YAP inh: 51*; MITF inh: 12

Results for CCOC(=O)c1c(NC(=O)C2C3C=CC(C3)C2C(=O)O)sc2c1CC(C)CC2 (centres undefined) ?
GPR151 activ: 0; FBW7 act: 0; TEAD-YAP inh: 37*; MITF inh: -4

How did Clc1ccccc1CNc1ncnc2ccccc12 do in these assays?
GPR151 activ: 2; FBW7 act: 0; TEAD-YAP inh: 48*; MITF inh: 8

Results for CC(C)c1ccc2nc(SCC(=O)N3CCOCC3)c(C#N)cc2c1 ?
GPR151 activ: -1; FBW7 act: 0; TEAD-YAP inh: 36*; MITF inh: 0

What do the screens show for `CCCCC(=O)NC(c1cccs1)c1ccc2cccnc2c1O` (centres undefined)?
GPR151 activ: -1; FBW7 act: -1; TEAD-YAP inh: 88*; MITF inh: 49

How did COc1cc(Nc2nccc(Nc3ccc(N4CCOCC4)cc3)n2)cc(OC)c1OC do in these assays?
GPR151 activ: 0; FBW7 act: 0; TEAD-YAP inh: 44*; MITF inh: 18

How did Cc1ccc(-c2ccc(/C=N/NC(=O)CC3(C)OCCO3)o2)c([N+](=O)[O-])c1 do in these assays?
GPR151 activ: 0; FBW7 act: 0; TEAD-YAP inh: 0; MITF inh: -7

What do the screens show for `Cc1cccn2c(CNCCSc3nccn3C)c(C(=O)N3CCCCC3)nc12`?
GPR151 activ: 1; FBW7 act: 0; TEAD-YAP inh: -5; MITF inh: 5

Results for CCOC(=O)C(C#N)C(=O)c1ccc(N2C(=O)c3ccccc3C2=O)cc1 (centres undefined) ?
GPR151 activ: 3; FBW7 act: 0; TEAD-YAP inh: 0; MITF inh: -9

Results for COc1ccc(/C=C/C(=O)Nc2ccc(S(=O)(=O)N3CCCCCC3)cc2)cc1 ?
GPR151 activ: 1; FBW7 act: 0; TEAD-YAP inh: 32*; MITF inh: 6

Results for COCCNCC(=O)Nc1nnc(C)s1 ?
GPR151 activ: -1; FBW7 act: 0; TEAD-YAP inh: 2; MITF inh: 14

How did COc1cc(C2CC(=O)Nc3cc4c(cc32)OCO4)cc(OC)c1OC (centres undefined) do in these assays?
GPR151 activ: 0; FBW7 act: 0; TEAD-YAP inh: 49*; MITF inh: -7

How did COc1ccc(-n2ncc3c(N4CCN(c5ccccc5F)CC4)ncnc32)cc1 do in these assays?
GPR151 activ: -1; FBW7 act: 0; TEAD-YAP inh: 16; MITF inh: 1

How did Cc1ccccc1C1NC(=S)NC2=C1C(=O)CC(C)(C)C2 (centres undefined) do in these assays?
GPR151 activ: -1; FBW7 act: 0; TEAD-YAP inh: 7; MITF inh: 18

What do the screens show for `Cc1cc(Cl)ccc1NC(=O)CC(C)(C)C`?
GPR151 activ: 0; FBW7 act: 0; TEAD-YAP inh: 1; MITF inh: -7

What do the screens show for `CC(C)(C)C1CCc2c(sc3nc(CCC(=O)N4CCN(c5ccc(F)cc5)CC4)[nH]c(=O)c23)C1` (centres undefined)?
GPR151 activ: -1; FBW7 act: 1; TEAD-YAP inh: 52*; MITF inh: -4

What do the screens show for `CS(=O)(=O)c1cnc2ncnn2c1C1CCN(C(=O)c2cccnc2)CC1`?
GPR151 activ: 0; FBW7 act: 0; TEAD-YAP inh: 7; MITF inh: 14

How did CCC1CCCCN1S(=O)(=O)c1ccc(F)c(C(=O)Nc2ccccc2Br)c1 (centres undefined) do in these assays?
GPR151 activ: 0; FBW7 act: 0; TEAD-YAP inh: -1; MITF inh: 10

Results for COc1ccc(Cc2cnc(NC(=O)/C=C/c3ccccc3)s2)cc1 ?
GPR151 activ: 2; FBW7 act: 0; TEAD-YAP inh: 56*; MITF inh: -2

What do the screens show for `CCCN1C(=O)/C(=C/c2ccco2)SC1=S`?
GPR151 activ: -1; FBW7 act: 0; TEAD-YAP inh: -7; MITF inh: 22

How did Cn1c(=O)c2c(nc(N3CCN(CCO)CC3)n2CC(O)c2ccccc2)n(C)c1=O (centres undefined) do in these assays?
GPR151 activ: 0; FBW7 act: 0; TEAD-YAP inh: 6; MITF inh: 3

What do the screens show for `O=[N+]([O-])c1ccc(S(=O)(=O)N2CCN(Cc3ccccc3)CC2)cc1`?
GPR151 activ: 1; FBW7 act: 0; TEAD-YAP inh: 3; MITF inh: 45

Results for CC(C)N(CCNc1nc(N2CCN(c3ccccn3)CC2)nc2c1ncn2C1CCCCC1)C(C)C ?
GPR151 activ: -1; FBW7 act: 0; TEAD-YAP inh: 2; MITF inh: 18

How did Cc1cccc(N2CCN(C(=O)c3ccc4c(c3)NC(=O)CS4)CC2C)c1 (centres undefined) do in these assays?
GPR151 activ: 0; FBW7 act: 1; TEAD-YAP inh: 60*; MITF inh: 16

How did CSc1ccc(NC(=O)NCCN2CCCC2)cc1 do in these assays?
GPR151 activ: -1; FBW7 act: 0; TEAD-YAP inh: -8; MITF inh: -7

How did CCCCC(C(=O)OCC)(C(=O)OCC)c1cc(Nc2ccc(C)cc2)c2c3c(onc13)-c1ccccc1C2=O do in these assays?
GPR151 activ: -1; FBW7 act: 0; TEAD-YAP inh: -10; MITF inh: 55*

How did COc1ccc(NS(=O)(=O)c2ccc(SC)cc2)cc1OC do in these assays?
GPR151 activ: 0; FBW7 act: 0; TEAD-YAP inh: 44*; MITF inh: -11

How did Cc1ccc(CN(C)c2ccc(S(=O)(=O)N3CCCC3)cn2)o1 do in these assays?
GPR151 activ: 2; FBW7 act: 0; TEAD-YAP inh: -2; MITF inh: -2

How did CC(=O)N(C1=C(N2CCOCC2)C(=O)c2ccccc2C1=O)c1ccc(F)c(F)c1 do in these assays?
GPR151 activ: 1; FBW7 act: 0; TEAD-YAP inh: 32*; MITF inh: 24

What do the screens show for `O=C(Nc1ccc(Cl)cc1)c1cccc([N+](=O)[O-])c1`?
GPR151 activ: 4; FBW7 act: 0; TEAD-YAP inh: 5; MITF inh: -1

How did Cc1cc(C)cc(CC(CC(=O)O)C(=O)O)c1 (centres undefined) do in these assays?
GPR151 activ: 0; FBW7 act: 0; TEAD-YAP inh: 6; MITF inh: -17

Results for N#Cc1ccc(-c2cnc3ccc(NCCc4ccccn4)nn23)cc1 ?
GPR151 activ: -1; FBW7 act: 2; TEAD-YAP inh: 63*; MITF inh: 13

How did Cn1cccc1/C=C1\CCc2ccccc2C1=O do in these assays?
GPR151 activ: -8; FBW7 act: 0; TEAD-YAP inh: 64*; MITF inh: 7

How did COc1ccc(Cl)cc1NS(=O)(=O)c1ccc(OC)c(OC)c1 do in these assays?
GPR151 activ: 1; FBW7 act: 0; TEAD-YAP inh: -3; MITF inh: 13
